Results published in PubChem BioAssay (Tox21).
Inconclusive results are not listed. The source made the active and inactive calls. Unless noted, calls come from the whole dose curve; as a rule, active = well fitted curve in the direction sought with a large enough effect in the repeat runs; inconclusive = weak or mixed curves; inactive = no such curve, though single readings can be large; an effect the other way counts as inactive or inconclusive.

Experiments:
[1] = biological target: Thyrotropin receptor (Homo sapiens) (UniProt P16473); assay: qHTS assay to identify small molecule antagonists of the thyroid stimulating hormone receptor (TSHR) signaling pathway (AID 1259385; calls by dose curve; note: nearly all actives have a fitted effect of over 20% in size)
In short: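 TSHR-HEK293 cells were plated and held 18 h at 37C/5% CO2, then given compound plus Ro20-1724 and stimulated with TSH at 1.5 ng/mL final. After 30 min at room temperature, cAMP was detected with cAMP-d2/anti-cAMP-cryptate (1 h) by fluorescence.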

[2] = biological target: Progesterone receptor (Homo sapiens) (UniProt P06401); assay: qHTS assay to identify small molecule antagonists of the progesterone receptor (PR) signaling pathway (AID 1346795; active = well fitted inhibition curve with a large enough effect in the signal ratio in the repeat runs, not every such curve was filed as active; the % refers to the signal ratio)
In short: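 Screening used a GripTite HEK293T line with PR-responsive UAS-beta-lactamase. Cells were challenged with compound in the presence of 1 nM R5020 final for 16 hr at 37C; B/G FRET substrate, 2 hr room temperature, fluorescence.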

[3] = qHTS assay to identify small molecule antagonists of the progesterone receptor (PR) signaling pathway - cell viability counter screen (AID 1346798); note: series mostly up to about 92 µM; nearly all actives have a fitted effect of over 50% in size
In short: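 Measures cytotoxicity in parallel with the PR antagonist reporter read: HEK293T PR-UAS-bla cells get compound and R5020 for 16 hr, and remaining viable cells are quantified by CellTiter-Glo luminescence.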

[4] = qHTS assay to identify small molecule agonists of the progesterone receptor (PR) signaling pathway - cell viability counter screen (AID 1346799; calls by dose curve; note: nearly all actives have a fitted effect of over 45% in size)
In short: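 Using the same plates as the PR reporter screen, HEK293T PR-UAS-bla cells received compounds for 16 hr at 37C and were then lysed with CellTiter-Glo; luminescence was read 30 min later at room temperature.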

[5] = qHTS assay to identify small molecule antagonists of the TGF-beta/Smad signaling pathway - cell viability counter screen (AID 1346824); note: nearly all actives have a fitted effect of over 50% in size
In short: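 SBE-bla HEK 293T cells were plated overnight at 37 C, then given compounds in DMSO plus TGF-beta1 (added as 0.25 ng/mL solution) for 5 hr. After the bla read, CellTiter-Glo was added to the same wells and luminescence read after 30 min at room temperature.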

[6] = qHTS assay to identify small molecule agonists of the TGF-beta/Smad signaling pathway (AID 1346859; active = well fitted activation curve with a large enough effect in the signal ratio in the repeat runs, not every such curve was filed as active; the % refers to the signal ratio; note: series mostly up to about 77 µM)
In short: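 Beta-lactamase reporter activity downstream of Smad binding elements was measured in stably transfected HEK 293T cells; compounds were incubated for 5 hr, substrate for 2 hr at room temperature.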

[7] = biological target: Thyrotropin-releasing hormone receptor (Homo sapiens) (UniProt P34981); assay: qHTS assay to identify small molecule agonists of the thyrotropin-releasing hormone receptor (TRHR) signaling pathway (AID 1346891; calls by dose curve;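 note: HEK293 cells expressing TRHR with calcium dye readout; series mostly up to about 58 µM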)
In short: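 Overnight-plated (18 h, 37 °C, 5% CO2) TRHR-Hek293 cells; 2 h calcium dye at 37 °C; compound in DMSO; 3-min kinetic fluorescence read.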

[8] = Human pregnane X receptor (PXR) small molecule agonists, qHTS cell viability counter screen (AID 1346977); note: nearly all actives have a fitted effect of over 50% in size
In short: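 After a 5hr pre-incubation, PXR-Luc HepG2 cells received compounds plus positive control in DMSO and were kept 24hr at 37C. Cell viability was quantified by fluorescence from CellTiter-Fluor added for the final hour.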

[9] = Caspase-3/7 induction in HepG2 cells by small molecules, qHTS assay (AID 1346978); note: nearly all actives have a fitted effect of over 15% in size
In short: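 Wild-type HepG2 cells (2,000/well) were settled 5 h at 37 C, 5% CO2, then exposed to compounds in DMSO for 17 h. Caspase-3/7 activity was read by luminescence 30 min after adding Caspase-Glo 3/7 reagent at room temperature.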

[10] = Caspase-3/7 induction in CHO-K1 cells by small molecules, qHTS cell viability counter screen (AID 1346979); note: nearly all actives have a fitted effect of over 35% in size
In short: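 Multiplexed with Caspase-Glo 3/7 in CHO-K1 cells, this counter screen added CellTiter-Fluor after 16hr of compound exposure and recorded fluorescence 1hr later.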

[11] = Caspase-3/7 induction in CHO-K1 cells by small molecules, qHTS assay (AID 1346980); note: nearly all actives have a fitted effect of over 15% in size
In short: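 Wild-type cells were seeded at 1,500 per well and settled 5 hr at 37 C, 5% CO2, then exposed to DMSO-dissolved compounds for 17 hr. Caspase-Glo 3/7 reagent was added, and luminescence was read after 30min at room temperature.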

[12] = Caspase-3/7 induction in HepG2 cells by small molecules, qHTS cell viability counter screen (AID 1346981); note: series mostly up to about 92 µM; nearly all actives have a fitted effect of over 30% in size
In short: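 Fluorescence read-out of live-cell protease activity (CellTiter-Fluor) after 1 hr with reagent. This was measured in the same wells as the caspase-3/7 luminescence, on HepG2 cells exposed to DMSO-dissolved compounds for 16 hr at 37 C.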

[13] = biological target: Nuclear receptor subfamily 1 group I member 2 (Homo sapiens) (UniProt O75469); assay: Human pregnane X receptor (PXR) small molecule agonists, qHTS assay (AID 1346982); note: nearly all actives have a fitted effect of over 35% in size; note: potency is the fitted concentration of half-maximal effect
In short: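 HepG2 PXR-Luc reporter line, 5% charcoal-stripped FBS; 5 hr pre-incubation, compound (DMSO) 24 hr at 37 C/5% CO2; ONE-Glo 30 min RT; luminescence read-out.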

[14] = biological target: Nuclear receptor subfamily 1 group I member 2 (Rattus norvegicus) (UniProt Q9R1A7); assay: Rat pregnane X receptor (rPXR) activation by small molecules, qHTS assay (AID 1346983); details: rPXR luciferase reporter cells, One-Glo luminescence, 24 h; active compounds read high; note: nearly all actives have a fitted effect of over 20% in size
In short: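 Cell-based rPXR luciferase reporter assay, 2,000 cells per well, rested 5hr at 37 C before compound addition in DMSO, then 24 hr at 37 C. One-Glo reagent was added and luminescence read after 30 min at room temperature.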

[15] = biological target: Nuclear receptor subfamily 1 group I member 2 (Homo sapiens) (UniProt O75469); assay: CYP3A4 induction through human pregnane X receptor (PXR) by small molecules, qHTS assay (AID 1346984); note: nearly all actives have a fitted effect of over 40% in size; note: potency is the fitted concentration of half-maximal effect
In short: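 HepG2-derived DPX-2 line carrying PXR plus a CYP3A4-promoter luciferase reporter; cells plated 5 hr, compound-exposed 24 hr at 37C. CYP3A4 activity probed with 3uM (final) Luciferin-IPA for 3hr, then luciferase read after One-Glo.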

[16] = biological target: Nuclear receptor subfamily 1 group I member 2 (Homo sapiens) (UniProt O75469); assay: Human pregnane X receptor (PXR) activation by small molecules, qHTS assay (AID 1346985); note: nearly all actives have a fitted effect of over 40% in size; note: potency is the fitted concentration of half-maximal effect
In short: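 DPX-2 cells (HepG2 co-transfected with a PXR response element and a CYP3A4-promoter luciferase construct) were seeded at 2,000 per well, rested 5 hr at 37C, then exposed to DMSO-dissolved compounds for 24 hr. Activation was read as luciferase luminescence.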

[17] = biological target: Progesterone receptor (Homo sapiens) (UniProt P06401); assay: qHTS assay to identify small molecule agonists of the progesterone receptor (PR) signaling pathway (AID 1346784; calls by dose curve; note: nearly all actives have a fitted effect of over 30% in size; note: potency is the fitted concentration of half-maximal effect)
In short: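 Seed PR-UAS-bla HEK 293T cells (2% charcoal-stripped FBS), incubate 6 hr at 37C; add compounds in DMSO, 16 hr at 37C; add LiveBLAzer B/G substrate, 2 hr RT; read fluorescence intensity.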

[18] = qHTS assay to identify small molecule agonists of the TGF-beta/Smad signaling pathway - cell viability counter screen (AID 1346829); note: top concentration of the series differs between compounds; nearly all actives have a fitted effect of over 45% in size
In short: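 Tox21 qHTS format: SBE-bla HEK 293T cells treated with DMSO-dissolved compounds for 5 hr; CellTiter-Glo luminescence after 30 min at room temperature.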

[19] = biological target: Thyrotropin-releasing hormone receptor (Homo sapiens) (UniProt P34981); assay: qHTS assay to identify small molecule antagonists of the thyrotropin-releasing hormone receptor (TRHR) signaling pathway (AID 1346877; active = well fitted inhibition curve with a large enough effect in the repeat runs, not every such curve was filed as active; note: series mostly up to about 51 µM)
In short: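 HEK293/TRHR cells, 18 h, 37 °C; Ca2+ dye 2 h; cpd 5 min RT; TRH 1 nM final; fluorescence read 3 min, 1 s intervals; 15 concs, triplicate.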

[20] = qHTS assay to identify small molecule agonists of the estrogen receptor alpha (ER-alpha) signaling pathway in the presence of an antagonist - cell viability counter screen (AID 1259386);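 note: series mostly up to about 92 µM; cells exposed to compounds for 22 h at 37 °C before the viability read; nearly all actives have a fitted effect of over 30% in size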
In short: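 Read-out: CellTiter-Fluor fluorescence after 1hr reagent incubation, measured in the same wells as the luciferase readout. VM7Luc4E2 cells were exposed to 15 compound concentrations with 10.0nM ICI-182,780 for 22hr at 37C.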
% is set by controls: 0 for no effect and ±100 for the full control effect.

Sequence of Progesterone receptor (Homo sapiens) (P06401 whole entry, looked up): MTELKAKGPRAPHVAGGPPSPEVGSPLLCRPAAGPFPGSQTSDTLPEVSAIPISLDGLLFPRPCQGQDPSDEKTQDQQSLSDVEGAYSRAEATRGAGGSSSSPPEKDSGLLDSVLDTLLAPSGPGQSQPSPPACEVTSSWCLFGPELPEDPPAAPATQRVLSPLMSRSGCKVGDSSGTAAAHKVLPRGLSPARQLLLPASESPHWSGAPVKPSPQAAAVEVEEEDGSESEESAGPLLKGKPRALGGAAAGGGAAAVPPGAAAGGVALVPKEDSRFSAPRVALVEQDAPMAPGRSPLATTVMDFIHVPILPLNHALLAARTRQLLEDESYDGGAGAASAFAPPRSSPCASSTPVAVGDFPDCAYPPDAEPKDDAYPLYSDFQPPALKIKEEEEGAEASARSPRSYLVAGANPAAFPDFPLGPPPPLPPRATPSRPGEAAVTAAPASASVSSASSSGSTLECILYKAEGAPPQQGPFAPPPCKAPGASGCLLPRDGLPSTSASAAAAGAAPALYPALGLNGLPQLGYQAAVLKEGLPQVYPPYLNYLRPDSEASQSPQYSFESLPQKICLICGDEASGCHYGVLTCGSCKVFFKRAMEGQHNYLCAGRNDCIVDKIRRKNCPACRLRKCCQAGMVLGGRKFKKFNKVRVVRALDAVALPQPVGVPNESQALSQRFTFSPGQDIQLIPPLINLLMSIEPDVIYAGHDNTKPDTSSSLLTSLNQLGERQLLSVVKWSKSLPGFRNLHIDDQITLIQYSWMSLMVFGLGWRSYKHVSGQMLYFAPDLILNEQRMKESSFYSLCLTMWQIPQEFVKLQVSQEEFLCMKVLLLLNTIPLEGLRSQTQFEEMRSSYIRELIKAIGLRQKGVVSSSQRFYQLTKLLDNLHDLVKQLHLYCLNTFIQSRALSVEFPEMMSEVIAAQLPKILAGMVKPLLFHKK
Sequence of Thyrotropin receptor (Homo sapiens) (P16473 whole entry, looked up): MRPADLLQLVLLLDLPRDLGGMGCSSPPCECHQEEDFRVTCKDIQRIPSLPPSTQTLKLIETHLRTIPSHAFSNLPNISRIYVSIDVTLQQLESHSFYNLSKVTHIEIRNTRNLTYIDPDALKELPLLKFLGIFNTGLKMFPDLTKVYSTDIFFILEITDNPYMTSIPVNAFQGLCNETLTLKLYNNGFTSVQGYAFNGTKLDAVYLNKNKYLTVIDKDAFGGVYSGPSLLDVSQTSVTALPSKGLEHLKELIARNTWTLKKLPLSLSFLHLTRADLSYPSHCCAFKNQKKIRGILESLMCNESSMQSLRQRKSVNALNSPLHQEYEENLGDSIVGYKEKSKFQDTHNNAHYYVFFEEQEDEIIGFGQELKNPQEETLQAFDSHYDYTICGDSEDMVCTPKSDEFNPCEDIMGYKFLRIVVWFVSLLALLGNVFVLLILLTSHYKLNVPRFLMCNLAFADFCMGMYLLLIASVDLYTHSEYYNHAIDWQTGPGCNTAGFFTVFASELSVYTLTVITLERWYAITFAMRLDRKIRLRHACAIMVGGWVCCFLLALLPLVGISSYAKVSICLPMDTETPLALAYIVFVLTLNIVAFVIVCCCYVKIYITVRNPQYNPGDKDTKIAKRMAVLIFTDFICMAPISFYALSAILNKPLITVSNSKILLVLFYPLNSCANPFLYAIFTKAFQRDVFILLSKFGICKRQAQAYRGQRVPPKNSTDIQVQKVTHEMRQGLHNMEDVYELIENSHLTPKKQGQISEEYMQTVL
Sequence of Nuclear receptor subfamily 1 group I member 2 (Rattus norvegicus) (Q9R1A7 whole entry, looked up): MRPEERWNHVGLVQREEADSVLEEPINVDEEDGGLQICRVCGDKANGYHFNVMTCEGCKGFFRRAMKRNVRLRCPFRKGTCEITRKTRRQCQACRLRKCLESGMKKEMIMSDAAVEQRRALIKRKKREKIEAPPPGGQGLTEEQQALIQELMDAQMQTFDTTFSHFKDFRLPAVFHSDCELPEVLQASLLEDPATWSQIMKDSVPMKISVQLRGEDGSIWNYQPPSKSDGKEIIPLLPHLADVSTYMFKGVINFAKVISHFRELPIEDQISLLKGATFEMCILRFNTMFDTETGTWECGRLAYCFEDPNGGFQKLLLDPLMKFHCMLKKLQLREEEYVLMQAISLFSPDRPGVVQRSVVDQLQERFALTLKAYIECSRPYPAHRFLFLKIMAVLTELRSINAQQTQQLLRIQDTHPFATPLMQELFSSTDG
Sequence of Thyrotropin-releasing hormone receptor (Homo sapiens) (P34981 whole entry, looked up): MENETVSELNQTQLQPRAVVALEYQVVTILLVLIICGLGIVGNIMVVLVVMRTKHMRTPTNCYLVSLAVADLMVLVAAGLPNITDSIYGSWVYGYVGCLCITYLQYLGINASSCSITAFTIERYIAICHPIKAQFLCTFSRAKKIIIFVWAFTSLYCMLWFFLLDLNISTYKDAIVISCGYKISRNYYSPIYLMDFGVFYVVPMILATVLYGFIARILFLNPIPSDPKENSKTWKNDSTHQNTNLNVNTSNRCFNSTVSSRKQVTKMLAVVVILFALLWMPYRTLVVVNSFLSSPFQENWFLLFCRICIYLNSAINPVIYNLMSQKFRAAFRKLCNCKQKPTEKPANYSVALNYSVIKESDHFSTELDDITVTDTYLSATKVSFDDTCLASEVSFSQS
Sequence of Nuclear receptor subfamily 1 group I member 2 (Homo sapiens) (O75469 whole entry, looked up): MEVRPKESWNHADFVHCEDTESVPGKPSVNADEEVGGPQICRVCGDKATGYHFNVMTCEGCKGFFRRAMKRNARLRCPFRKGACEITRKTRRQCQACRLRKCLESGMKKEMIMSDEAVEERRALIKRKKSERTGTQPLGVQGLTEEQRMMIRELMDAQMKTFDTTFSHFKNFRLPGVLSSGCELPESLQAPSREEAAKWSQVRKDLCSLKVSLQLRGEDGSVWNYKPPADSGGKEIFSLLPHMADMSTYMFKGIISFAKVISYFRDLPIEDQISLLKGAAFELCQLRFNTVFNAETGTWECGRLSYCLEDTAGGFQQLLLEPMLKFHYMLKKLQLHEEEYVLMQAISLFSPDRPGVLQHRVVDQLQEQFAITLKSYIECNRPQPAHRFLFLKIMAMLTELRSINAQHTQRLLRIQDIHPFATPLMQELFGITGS

Nc1ccc(S(=O)(=O)Nc2ccnn2-c2ccccc2)cc1
inactive: activity change, negative = inhibition [1] 0.942% [at 19 µM] | Potency [2] | Potency [3] | activity change, negative = cytotoxicity [4] -4.95% [at 19 µM] | viability change, negative = cytotoxic [5] 6.26% [at 15.8 µM] | activation [6] -0.937% [at 15.8 µM] | activation [7] -0.182% [at 11.8 µM] | activity change, negative = cytotoxicity [8] -0.0622% [at 19 µM] | caspase activation [9] 0.58% [at 19 µM] | Potency [10] | caspase-3/7 activation [11] 1.89% [at 19 µM] | activity change, negative = cytotoxicity [12] -0.388% [at 19 µM] | activation [13] -6.08% [at 19 µM] | max activation [14] 8.45% | Potency [15] | Potency [16]

CCCN1CCCC[C@H]1C(=O)Nc1c(C)cccc1C
inactive: Potency [1] | Potency [17] | Potency [3] | Potency [4] | Potency [5] | outcome [18] | outcome [6] | outcome [19] | outcome [7] | Potency [8] | Potency [9] | Potency [10] | outcome [11] | Potency [12] | max activation [14] 0.29%

O=C1CCCC(=O)C1
inactive: Potency [20] | Potency [17] | Potency [2] | Potency [3] | Potency [4] | Potency [5] | outcome [18] | outcome [6] | outcome [7] | Potency [8] | Potency [9] | Potency [10] | outcome [11] | Potency [12] | Potency [13]

CC(=O)Nc1c(I)cc(I)c(C(=O)O)c1I
inactive: Potency [20] | Potency [17] | Potency [2] | Potency [3] | Potency [4] | Potency [5] | outcome [18] | outcome [6] | Potency [8] | Potency [9] | Potency [10] | outcome [11] | Potency [12] | Potency [13] | max activation [14] -2.53% | Potency [15] | Potency [16]

CC(=O)OCC(CCn1cnc2cnc(N)nc21)COC(C)=O
inactive: Potency [1] | Potency [4] | Potency [5] | outcome [18] | outcome [6] | outcome [19] | outcome [7] | Potency [8] | Potency [9] | Potency [10] | outcome [11] | Potency [12] | Potency [13] | max activation [14] -0.776% | Potency [15] | Potency [16]

COc1ccc2c(c1)CCCC2=O
inactive: Potency [17] | Potency [2] | Potency [3] | Potency [4] | Potency [5] | outcome [18] | outcome [6] | Potency [8] | Potency [9] | Potency [10] | outcome [11] | Potency [12] | Potency [13]

CO[Si](CCCOCC1CO1)(OC)OC (configuration not stated)
inactive: Potency [20] | Potency [17] | Potency [2] | Potency [4] | Potency [5] | outcome [18] | outcome [6] | outcome [7] | Potency [8] | Potency [9] | Potency [10] | outcome [11] | Potency [12] | Potency [13]

C[N+](C)(C)CCCCCC[N+](C)(C)C
inactive: Potency [20] | Potency [2] | Potency [3] | Potency [4] | outcome [6] | outcome [19] | outcome [7] | Potency [8] | Potency [9] | Potency [10] | outcome [11] | Potency [12] | max activation [14] 0.135%

CCS(=O)(=O)c1ccc(OC)c(C(=O)OC)c1
inactive: Potency [20] | Potency [3] | Potency [4] | Potency [5] | outcome [18] | outcome [6] | outcome [19] | outcome [7] | Potency [8] | Potency [9] | Potency [10] | outcome [11] | Potency [12] | Potency [13]

Cc1nc2c([nH]1)c(=O)n(C)c(=O)n2Cc1ccco1
inactive: Potency [17] | Potency [3] | Potency [4] | Potency [5] | outcome [18] | outcome [6] | outcome [7] | Potency [8] | Potency [9] | Potency [10] | Potency [12] | Potency [13]

CC/C=C\CC/C=C/CO
inactive: Potency [20] | Potency [17] | Potency [2] | Potency [3] | Potency [4] | outcome [6] | outcome [19] | outcome [7] | Potency [8] | Potency [9] | Potency [10] | outcome [11] | Potency [12] | Potency [13]

Cn1c(N)c(N=O)c(=O)n(C)c1=O
inactive: Potency [20] | Potency [4] | Potency [5] | outcome [18] | outcome [6] | outcome [7] | Potency [8] | Potency [9] | Potency [10] | Potency [12] | Potency [13]

O=C(CCCN1CCN(c2ccccn2)CC1)c1ccc(F)cc1
inactive: Potency [20] | Potency [17] | Potency [2] | Potency [3] | Potency [4] | Potency [5] | outcome [18] | outcome [6] | outcome [19] | outcome [7] | Potency [8] | Potency [9] | Potency [10] | outcome [11] | Potency [12] | max activation [14] 0.0374%
active: Potency [13] 6.68 µM | Potency [15] 12.6 µM | Potency [16] 10 µM

CN1CCN(c2cc3c(cc2F)c(=O)c(C(=O)O)cn3-c2ccc(F)cc2)CC1
inactive: Potency [20] | Potency [3] | Potency [4] | Potency [5] | outcome [18] | outcome [19] | outcome [7] | Potency [8] | Potency [9] | Potency [10] | outcome [11] | Potency [12] | Potency [13] | max activation [14] -3.97% | Potency [15] | Potency [16]
active: Potency [17] 29.8 µM

CC(=O)OCC(=O)[C@@]1(O)CC[C@H]2[C@@H]3CCC4=CC(=O)CC[C@]4(C)[C@H]3C(=O)C[C@@]21C
inactive: Potency [20] | Potency [17] | Potency [4] | Potency [5] | outcome [18] | outcome [6] | Potency [8] | Potency [9] | Potency [10] | outcome [11] | Potency [12] | Potency [13]

CCOC(=O)CCC(C)=O
inactive: Potency [20] | Potency [17] | Potency [2] | Potency [3] | Potency [4] | Potency [5] | outcome [18] | outcome [6] | Potency [8] | Potency [9] | Potency [10] | outcome [11] | Potency [12] | Potency [13]
